The whole screen tested about 290,000 compounds, of which about 60 (0.02%) were called active. Another 1% or so got no clear call; they are omitted. A selection follows. Entries with a potency or affinity are not part of this list. A number with no mark means an inactive call. The rule behind the calls is not given here.
Test: West Nile virus antiviral activity, cell-based, CPE readout (AID 1621)
Conditions: West Nile virus-infected cells, at 10 µM, active compounds read high

Compound | CPE inhibition [%]
CCOc1ccc(-c2cc(C(=O)NCCCN3CCCC3)c3ccccc3n2)cc1 | 11.7
Cc1ccc(-c2cc(C(=O)NCCCN3CCOCC3)c3ccccc3n2)cc1C | 0.07
O=C(NCc1ccc(F)cc1)C1CCCN(S(=O)(=O)c2ccc(-n3cnnn3)cc2)C1 (stereo not given) | 0.7
CN(C)CCCN1c2ccccc2CCc2ccc(Cl)cc21 | -0.38
CN(C)CCCN1c2ccccc2CCc2ccccc21 | -0.69
COc1ccc(/C=C/C(=O)OCC(=O)NCc2ccco2)c(OC)c1 | -0.46
CCC(C)C(=O)N1CCCC(c2nc(-c3cccs3)no2)C1 (stereo not given) | -0.34
COc1ccccc1OCCn1cc(/C=N/NC(N)=S)c2ccccc21 | -0.18
Cc1cccc(-n2c(SCC(=O)O)nc3sc4c(c3c2=O)CCCC4)c1 | 0.2
C[C@@H]1C[C@@H]2OC(=O)[C@]3(C)[C@H]2[C@@H](OC3(C)O)[C@]2(C)C(=O)C=C[C@H]12 (stereo not given in full) | 1.25
CCOC(=O)C1CCN(C(=S)Nc2cc(OC)c(OC)cc2C(=O)OC)CC1 | 0.82
O=C(NCCCN1CCCC1)c1ccc2c(c1)N(Cc1ccccc1F)C(=O)c1ccccc1S2=O (stereo not given) | -0.62
Cc1ccccc1CN1C(=O)c2ccccc2S(=O)c2ccc(C(=O)NCCCN3CCOCC3)cc21 (stereo not given) | -0.39
Cc1ccc(-c2csc(N3CCN(c4cc5c(cc4Cl)nc(C)n5CCN4CCCCC4)CC3)n2)cc1 | 0.49
O=[N+]([O-])c1ccc(C(O)CSC(=S)N2CCCCC2)cc1 (stereo not given) | -0.96
CCN1CCN(c2ccc(S(=O)(=O)N3CCCCC3)cc2NC(=O)Cc2ccc(OC)cc2)CC1 | 0.99
CCN1CCN(c2ccc(S(=O)(=O)N3CCCCC3)cc2NC(=O)Cc2c(F)cccc2Cl)CC1 | 0.49
COc1ccc(Cl)cc1C(=O)NCCCSc1ccccc1 | -1.17
COc1ccc(CNC(=O)CCN2C(=O)c3ccncc3C2=O)cc1OC | 0.59
COc1cc(-c2nc(C(=O)NC3CCCCC3)cc3c2[nH]c2ccccc23)cc(OC)c1OC | 1.01
N=c1c(C(=O)NCCN2CCOCC2)cc2c(=O)n3ccccc3nc2n1Cc1ccc(F)cc1 | 0
Cc1cccn2c(=O)c3cc(C(=O)NCCN4CCOCC4)c(=N)n(CCN4CCOCC4)c3nc12 | -0.04
CN1C(=O)c2ccc(C(=O)NCc3ccco3)cc2C1=O | 1.39

Compound | CPE inhibition [%]
c1ccc(Sc2ncnc3c2oc2ccccc23)nc1 | 1.08
ClC(/C=N/n1cnnc1)=C/c1ccccc1 | 2.95
CC(/C=N/n1cnnc1)=C\c1ccccc1 | -0.2
Cc1ccc2nc(Nc3ccccc3)c(C=O)c(=O)n2c1 | -0.78
CCN(CC)C(=O)Nc1c(C)n(C)n(-c2ccccc2)c1=O | 0.37
CCOC(=O)c1c(CN2CCOCC2)n(-c2ccccc2)c2cc(Br)c(O)cc12 | 1.59
CCOC(=O)c1c(CN2CCN(C)CC2)n(-c2ccccc2)c2cc(Br)c(O)cc12 | 0.39
COc1ccc(CCN(C)C(=O)c2cccc(S(=O)(=O)NCc3ccccc3)c2)cc1OC | -1.05
O=C1N[C@@H](Cc2ccccc2)C(=O)N2[C@@H]1C[C@@]1(Br)c3ccccc3N(S(=O)(=O)c3ccccc3)[C@@H]21 | -0.59
CC(C)c1cc(C(C)C)c(S(=O)(=O)N2c3ccccc3[C@@]3(Br)C[C@H]4C(=O)N[C@@H](Cc5ccccc5)C(=O)N4[C@@H]23)c(C(C)C)c1 | 2.08
CCOC(=O)c1c(C)c(C(=O)NCc2cccs2)c(C)n1CC | -0.75
Fc1cccc(Cl)c1Cn1nnc2c(N3CCC4(CC3)OCCO4)ncnc21 | 0.17
COc1ccc(C(=O)Oc2ccc3c(c2)OCO3)cc1OC | 0.51
COc1cc2c(O)c3c(c(-c4ccc5c(c4)OCO5)c2cc1OC)C(=O)OC3 | 12.1
Cc1nn(Cc2ccccc2Cl)c2sc(C(=O)OC3CCCC3=O)cc12 (stereo not given) | -0.34
O=C(NCC(c1cccnc1)N1CCOCC1)NC1CCCCC1 (stereo not given) | 0.45
CCOC(=O)c1c(-c2ccc(F)cc2)csc1NC(=O)c1c(-c2ccccc2)noc1C | -0.66
COC(=O)c1c(-c2ccc(C)cc2)csc1NC(=O)c1c(-c2ccccc2)noc1C | 0.29
COCCCNC(=S)N1CCCN(c2nc3cc(C)ccc3cc2C#N)CC1 | -0.77
COc1cc(C(=O)N2CCCN(c3nc4cc(C)ccc4cc3C#N)CC2)cc(OC)c1OC | 0.84
COc1cc(-c2csc(NC3CCCCC3)n2)cc(OC)c1OC | -0.66
COc1ccc(/C=C2\SC(=S)N(NS(=O)(=O)c3ccc(C)cc3)C2=O)c(OC)c1 | -0.03
N=C1C(c2nc(-c3ccc(F)cc3)cs2)=C(O)CN1CCCN1CCOCC1 | 2.36

Compound | CPE inhibition [%]
O=C(CN1CCOCC1)Nc1nc(-c2ccc(Cl)cc2)cs1 | -0.54
CNc1nc2ccccc2n1CC(=O)c1ccccc1 | -1.12
Cc1cccc(NC(=O)CCN2CCOCC2)c1 | 0.1
CCOC(=O)c1sc(=NC(=O)c2cccs2)n(C)c1C | 0.29
CCN(CCCNC(=O)c1cc2c(-c3cccc(OC)c3)nn(C)c2s1)Cc1ccccc1 | 11.5
CCN(CC)CCNC(=O)c1cc2c(-c3cccc(OC)c3)nn(C)c2s1 | 10.3
Cc1c(C(=O)c2ccc(Cl)c([N+](=O)[O-])c2)c2ccccn2c1CCC#N | 0.29
O=C(CN1C(=O)NC2(CCCCCC2)C1=O)Nc1ccc(S(=O)(=O)N2CCOCC2)cc1 | 0.5
CSCCC(N=Cc1c(O)n(-c2ccc(F)cc2)c(=O)[nH]c1=O)C(=O)O (stereo not given) | 0.06
COc1ccc(-c2csc(N(CCCN(C)C)C(=O)c3cccs3)n2)cc1 | 0.38
COc1ccc(-c2csc(N(CCCN(C)C)C(=O)c3ccccc3F)n2)cc1 | -0.14
Cc1ccc2nc(-c3ccc(NC(=O)CCN4C(=O)c5ccccc5C4=O)cc3)sc2c1 | -0.32
O=C(COc1ccc([N+](=O)[O-])cc1)N(Cc1ccccc1)Cc1ccccc1 | -0.78
COC(=O)c1c(NC(=O)C(C)(C)C)sc2c1C(C(=O)OC)CC2 (stereo not given) | -0.06
COC(=O)c1c(NC(=O)C(C)C)sc2c1C(C(=O)OC)CC2 (stereo not given) | 1.21
CC1=C(C(=O)N2CCCC(CCC(=O)NCc3ccccc3F)C2)OCCO1 (stereo not given) | -0.63
COc1ccc(C2c3c(ncn(CCCN4CCOCC4)c3=N)Oc3ccc4ccccc4c32)cc1OC (stereo not given) | -1.6
COc1ccc(C2c3ccc4ccccc4c3Oc3ncn(CCCO)c(=N)c32)cc1 (stereo not given) | -1.98
COc1ccc(C2c3ccc4ccccc4c3Oc3ncn(CCN4CCOCC4)c(=N)c32)cc1 (stereo not given) | -0.91
COc1ccc(C2c3c(ncn(CCN4CCOCC4)c3=N)Oc3ccc4ccccc4c32)cc1OC (stereo not given) | -1.66
N=c1c2c(ncn1CCN1CCOCC1)Oc1ccc3ccccc3c1C2c1ccccc1 (stereo not given) | 2.66
COc1ccc(C2c3ccc4ccccc4c3Oc3ncn(CCO)c(=N)c32)cc1OC (stereo not given) | 57.3
Cc1nc2nc(CCc3ccccc3)nn2c(C)c1Cl | 0.45

Compound | CPE inhibition [%]
CN(Cc1ccon1)C(=O)CCc1nnc(Cc2ccc(-c3ccccc3)cc2)o1 | -0.95
Cc1cccc(-n2c(C)cc(C)c(C#N)c2=O)c1 | 0.53
O=C(NNc1ccccc1[N+](=O)[O-])Nc1ccc(F)cc1F | -0.58
O=C(CCc1nc2ccccc2s1)OCc1ccccc1F | -0.14
O=c1c2c(-c3cccc([N+](=O)[O-])c3)ccnc2[nH]n1-c1ccccc1 | 0
COCCn1c(N)c(N(Cc2ccccc2)C(=O)Cc2c(Cl)cccc2Cl)c(=O)[nH]c1=O | -0.15
CCCCn1c(SCC(=O)Nc2ccc3c(c2)CCC3)nc2ccccc2c1=O | -0.76
O=C(CSc1nc2ccccc2c(=O)n1-c1ccc(F)cc1)Nc1ccc(N2CCOCC2)cc1 | -1.03
O=C(CSc1nc2ccccc2c(=O)n1-c1ccc(F)cc1)Nc1ccc(C(=O)O)cc1 | 0.03
COc1cccc(-n2c(SCC(=O)Nc3ccc4c(c3)CCC4)nc3ccccc3c2=O)c1 | 2.86
Cc1ccc(-n2c(SCC(=O)Nc3ccc(N4CCOCC4)cc3)nc3ccccc3c2=O)cc1 | 12.4
C=CCn1c(SCC(=O)Nc2ccc3c(c2)CCC3)nc2ccccc2c1=O | -0.68
O=C(Nc1ccccc1)C1CC(O)CN1S(=O)(=O)c1ccc([N+](=O)[O-])cc1 (stereo not given) | 0.17
Cc1ccc(-c2oc3ccccc3c(=O)c2OCC(=O)O)cc1 | 0.23
COc1cc(NC(=O)COC(=O)CCc2cc(OC)c(OC)c(OC)c2)cc(OC)c1 | 1.02
COCCN(CCOC)C(=O)c1cc2sc3ccccc3c2s1 | -0.78
CCN(CC)CCCNC(=O)c1cc2c(=O)n(CC)c3ccccc3c2s1 | 1.54
COCCNC(=O)c1cc2sc3ccccc3c2s1 | -0.09
CN(C)CCCNC(=O)c1ccccn1 | 0.08
CCN(CC)C(=O)c1cc2sc3ccccc3c2s1 | -0.37
CCCCN(CC)CCNC(=O)c1cc2c(=O)n(CC)c3ccccc3c2s1 | -1.08

From PubChem BioAssay AID1621 (Southern Research Specialized Biocontainment Screening …, 2009)
